In PubChem BioAssay (NCI) one finds growth inhibition data, which are given here for 21 compounds.

The nature of test [1]: NCI Yeast Anticancer Drug Screen. Data for the rad50 strain (AID 155).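 Note: 0% = growth of vehicle-only cultures of the same strain.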 Conditions: S. cerevisiae rad50 strain growth inhibition; at 50.0 µM; active compounds read high. The procedure, abridged: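 A DNA repair-deficient yeast mutant serves as the test organism; compound-induced growth inhibition is calculated against vehicle-treated cells.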
Test [2] is described as follows: NCI Yeast Anticancer Drug Screen. Data for the mec2-1 strain (AID 157). Conditions: S. cerevisiae mec2-1 strain, at 50.0 µM, active compounds read high. A digest of the protocol:
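Using mec2-1 yeast: add compound, measure growth, express inhibition versus vehicle-treated cultures.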

Test [3] in a line: NCI Yeast Anticancer Drug Screen. Data for the sgs1 mgt1 strain (AID 161).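 Note: 0% = growth of cultures given vehicle only.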 Conditions: S. cerevisiae sgs1 mgt1 strain, at 50.0 µM, active compounds read high. The procedure, abridged:
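Growth of a repair-deficient yeast mutant was monitored after compound treatment and expressed as inhibition relative to vehicle-treated cultures.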

The nature of test [4]: NCI Yeast Anticancer Drug Screen. Data for the cln2 rad14 strain (AID 165).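 Note: 0% = growth equal to vehicle treated cultures.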 Conditions: S. cerevisiae cln2 rad14 strain, at 50.0 µM, active compounds read high. The procedure, abridged:
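Yeast strain cln2 rad14, bearing defects in cell cycle control and DNA repair, serves as the test system; values reflect growth inhibition compared with vehicle.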

Test [5] is described as follows: NCI Yeast Anticancer Drug Screen. Data for the bub3 strain (AID 167). Conditions: S. cerevisiae bub3 mutant strain, at 50.0 µM, active compounds read high. The procedure, abridged: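 Inhibition values come from growth of compound-treated mutant yeast normalised to vehicle-treated controls.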
Test [6] is described as follows: NCI Yeast Anticancer Drug Screen. Data for the mlh1 rad18 strain (AID 175). Conditions: S. cerevisiae mlh1 rad18 strain growth inhibition; at 50.0 µM; active compounds read high. A digest of the protocol: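 Steps: expose repair-defective yeast to compound; measure growth; express inhibition against vehicle-treated controls.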

The panel holds about 79,000 compounds, 15% with a hit somewhere; the sample as a whole holds those more often. A number with no mark means an inactive call. Active and inactive are the calls of the source. Cut-off read from the data, not from the text of the source: active = growth inhibition above about 70%; inactive = the rest.

Consider `NC(=O)C(=CNC(=S)Nc1ccc(Cl)c(Cl)c1)C(N)=O`, for which the growth inhibition is 8.6% in test [1]; -3.75% in test [2]; 18.4% in test [3]; 27.3% in test [4]; 2.05% in test [5]; 3.9% in test [6].
On to `C[C@H]1C(=O)OCN1S(=O)(=O)C(C)(C)C`, for which the growth inhibition was -0.05% in test [1]; 25% in test [2]; 16.1% in test [3]; -1.8% in test [4]; 16.1% in test [5]; -2.95% in test [6].
`CCCCCCCCCc1cc(-c2ccc(C=O)s2)sc1-c1ccc(C=O)s1`: the growth inhibition is 8.8% in test [1]; -4.5% in test [2]; -8.8% in test [3]; -3.6% in test [4]; -12.9% in test [5]; 0.4% in test [6].
`CCCCN(CCCC)CC(O)c1cc(-c2ccccc2)nc2c(O)cccc12` (stereo unspecified): the growth inhibition in test [1] was -28.6%; in test [2], 22.4%; in test [3], -18.2%; in test [4], -14.4%; in test [5], 3.6%; in test [6] it was -12.2%.
`Cc1ccc(NC(=O)N2CC2(C)C)cc1NC(=O)N1CC1(C)C`: the growth inhibition was 0.2% in test [1]; 0.55% in test [2]; 2.8% in test [3]; -1.6% in test [4]; 1.2% in test [5]; 4.9% in test [6].
As for `CCCCN(CCCC)CC(O)c1cccc2c1cc(Cl)c1ccccc12` (stereo unspecified), the growth inhibition is 99.2% (active) in test [1]; 99.6% (active) in test [2]; 99.5% (active) in test [3]; 98.5% (active) in test [4]; 98.5% (active) in test [5]; 99.3% (active) in test [6].
As to `NC(=O)OCc1c(-c2ccccc2)nn(-c2ccccc2)c1COC(N)=O`, the growth inhibition in test [1] is -26.2%; in test [2], -31%; in test [3], -18.5%; in test [4], -19.6%; in test [5], 1.05%; in test [6] it was -16.2%.
Take `[N-]=[N+]=C(C(=O)OCC#CCOC(=O)C(=[N+]=[N-])S(=O)(=O)c1ccccc1)S(=O)(=O)c1ccccc1`: the growth inhibition in test [1] was -8.95%; in test [2] it was -20.6%; in test [3], 12.8%; in test [4], -31.6%; in test [5], -8.95%; in test [6], -17.1%.
For `O=c1oc2ccc3ccccc3c2cc1-c1c[nH]c2ccccc12`, the growth inhibition in test [1] was 10.7%; in test [2] it was 10%; in test [3] it was 15.2%; in test [4], 11.6%; in test [5] it was 6.05%; in test [6], 7.05%.
Regarding `O=C(CP(=O)(c1ccccc1)c1ccccc1)c1cccc(C(=O)CP(=O)(c2ccccc2)c2ccccc2)c1`, the growth inhibition in test [1] was -6.35%; in test [2] it was -10.1%; in test [3], -7.05%; in test [4] it was -15.7%; in test [5], -21.1%; in test [6], -2.4%.
For the compound `CC[N+]1(C)CCOCC1`, the growth inhibition was -13.7% in test [1]; 3.35% in test [2]; -8.65% in test [3]; -21.9% in test [4]; -5.2% in test [5]; -8.15% in test [6].
As for `C/C(=N/NC(=O)C1CCCO1)c1ccc(C)cc1` (stereo unspecified), the growth inhibition was 0.95% in test [1]; -6.5% in test [2]; -4.75% in test [3]; -92% in test [4]; -6.5% in test [5]; -28.9% in test [6].
`CN(C)c1ccc(/C=C/C(=O)CC(=O)/C=C/c2ccc(N(C)C)cc2)cc1`: the growth inhibition is 22.2% in test [1]; 21.3% in test [2]; -28.2% in test [3]; -27.4% in test [4]; -4.3% in test [5]; 0.8% in test [6].
As for `COC(=O)c1ccc(N=NN(C)COC(C)=O)cc1`, the growth inhibition in test [1] was 27.4%; in test [2], 12%; in test [3] it was 11.2%; in test [4], 18.5%; in test [5], 10.2%; in test [6], 18.8%.
For the compound `CCNC(=O)NS(=O)(=O)c1ccc(Sc2ccc(C)cc2)nc1`, the growth inhibition in test [1] is -11.2%; in test [2], -7.3%; in test [3], -1.1%; in test [4], -20.5%; in test [5], 7.2%; in test [6], 0.7%.
`CC1=CC(=O)[C@@H]2C[C@H]1C2(C)C`: the growth inhibition was 15.3% in test [1]; 12.8% in test [2]; -33.9% in test [3]; -2.9% in test [4]; -2.1% in test [5]; 22.2% in test [6].
As to `O=C(O)CSc1ccccc1`, the growth inhibition in test [1] is 39.5%; in test [2] it was 18.4%; in test [3], 17.8%; in test [4] it was 13.3%; in test [5] it was 20.6%; in test [6], 0.15%.
For the compound `C/C(=N\O)C1(C)CC=CCC1C(=O)O` (stereo unspecified), the growth inhibition in test [1] is -4.8%; in test [2], 4.5%; in test [3] it was 2.8%; in test [4], 19.2%; in test [5] it was -11.3%; in test [6], 1.4%.
Take `O=C(NCC(=O)N1CCCC1C(=O)OC(=O)C1CCCN1C(=O)CNC(=O)OCc1ccccc1)OCc1ccccc1` (stereo unspecified): the growth inhibition in test [1] was 44.3%; in test [2], 1.2%; in test [3], 4.35%; in test [4], 16.2%; in test [5], 18.2%; in test [6], -28.1%.
As for `CCCCCCCCCCCCCCCCCCS`, the growth inhibition was -1.15% in test [1]; -25.3% in test [2]; -7.85% in test [3]; -14.7% in test [4]; 8.3% in test [5]; -5.7% in test [6].
Consider `O=S(=O)(NO)c1ccc(Cl)cc1`, for which the growth inhibition in test [1] was 12.5%; in test [2], 7.8%; in test [3], 8.35%; in test [4], 23.8%; in test [5], 6.7%; in test [6] it was 3.2%.
